Measurements taken from PubChem BioAssay AID1852 (Sanford-Burnham Center for Chemical Genomics, 2009).
About 1,100 (44%) of roughly 2,500 compounds were called active.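 The calls were made as follows: active = inhibition above 50% at 4 µM in the single-point screen; inactive = inhibition of 50% or less.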 The set was probably picked from earlier hits. Some of the results follow.

Experiment: blockers of TNF-a NF-kB luciferase induction – cell-based, HEK293T NF-kB-Luc, luminescence, selectivity assay for NOD1/NOD2 signaling inhibitor project, primary screen (AID 1852)
Conditions: TNF-a induced, 14 h, at 4 µM, hits give high values

Structure (SMILES)	inhibition
COc1ccc(NC(=O)c2cc(-c3ccco3)nc3ccccc23)cc1S(=O)(=O)N1CCOCC1	45.6% (inactive)
O=C(Oc1c(Cl)cc(Cl)c2cccnc12)c1ccco1	106% (active)
Cc1cc(C)cc(OCC(=O)Nc2nc3ccc([N+](=O)[O-])cc3s2)c1	13.3% (inactive)
O=C(Nc1sc2c(c1C(=O)NCCCO)CCCC2)c1ccccc1	35.2% (inactive)
Cc1ccc(Cl)cc1N1CCN(C(=O)CSc2nnc3n2C(C)(C)Cc2ccccc2-3)CC1	95.1% (active)
Cc1ccc(S(=O)(=O)c2cc3cc(Br)ccc3oc2=O)cc1	58.4% (active)
O=S1(=O)C=C(Sc2nc3cc(Cl)ccc3o2)c2ccccc21	91.1% (active)
Cc1ccc(N(Cc2cc(=O)[nH]c3ccccc23)C(=O)CCl)cc1	106% (active)
O=C(N/N=C/c1cn(-c2ccccc2)nc1-c1cc2ccccc2o1)c1c[nH]c2ccccc12	-224% (inactive)
CCN1CCN(Cc2ccc(NC(=O)c3ccc(C)c(NC(=O)C(=O)c4c[nH]c5ccccc45)c3)cc2C(F)(F)F)CC1	26.4% (inactive)
O=C(O)c1ccc(S(=O)(=O)/N=C2\C=C(Nc3ccccc3F)C(=O)c3ccccc32)cc1	89.6% (active)
CCC1C(=NO)C(CC)C(c2ccccc2)NC1c1ccccc1 (stereo unspecified)	32.5% (inactive)
CCOc1ccc2c(c1)C(=NNC(=O)c1ccncc1)c1cc(OCC)ccc1-2	106% (active)
Cn1c(/C=C/c2ccc(Br)cc2)c([N+](=O)[O-])c(=O)n(C)c1=O	-12.1% (inactive)
Cc1ccc2cc(C)c(N3CCC(C)CC3)nc2c1	20.9% (inactive)
O=C(/C=C/c1ccncc1)c1ccc2c(c1)OCCO2	-1.4% (inactive)
COc1ccc(-c2cc(N)n(S(=O)(=O)c3c(F)c(F)c(F)c(F)c3F)n2)cc1OC	83.8% (active)
CN(C)c1ccc(-c2noc(C3CCN(S(=O)(=O)c4cccc(Cl)c4)CC3)n2)cc1	31% (inactive)
O=C(CCl)Nc1cn(-c2ccccc2)nc1-c1ccccc1	-13.7% (inactive)
Cc1ccccc1NC1=C/C(=N\S(=O)(=O)c2cccs2)c2ccccc2C1=O	108% (active)
CC1CCN(S(=O)(=O)c2nnc(NC(=O)c3cccc(Cl)c3)s2)CC1	37% (inactive)
Cc1csc2c(N3CCN(C(=S)Nc4ccc(C(F)(F)F)cc4)CC3)ncnc12	78.5% (active)
COc1ccc(-c2nnc(NC(=O)c3ccc(S(=O)(=O)N4CCc5ccccc5C4)cc3)o2)cc1	34.1% (inactive)

Structure (SMILES)	inhibition
CC(C)(C)c1nc(SCC(=O)Nc2nc3c(s2)CCCC3)c2ccccc2n1	-17.1% (inactive)
CCc1nnc(NC(=O)c2ccc(Cl)c(S(=O)(=O)N3CCc4ccccc43)c2)s1	53.5% (active)
CC(C)C(=O)NC(c1cccs1)c1cc([N+](=O)[O-])c2cccnc2c1O (stereo unspecified)	54.8% (active)
O=C(Sc1cccc2cccnc12)c1ccc(F)cc1	101% (active)
O=C(/C=C\c1ccco1)Nc1nc(-c2ccc3ccccc3c2)cs1	36.9% (inactive)
O=[N+]([O-])c1ccc2ncnc(N3CCN(Cc4ccc5c(c4)OCO5)CC3)c2c1	97.2% (active)
C/C(=N\NC(=O)c1nnn(-c2nonc2N)c1CN(C)c1ccccc1)c1ccccc1O	92.8% (active)
O=[N+]([O-])c1cc(S(=O)(=O)Nc2cccc(C(F)(F)F)c2)ccc1-n1nnc2ccccc21	68.7% (active)
N=C1SC(c2ccccc2)C(=O)N1c1ncc(Cc2ccccc2)s1 (stereo unspecified)	107% (active)
CC(C)(C)c1ccc(C(=O)O/N=C(\N)c2ccccn2)cc1	22.5% (inactive)
COc1ccc(-c2csc3nc(-c4ccccc4OC)oc(=O)c23)cc1	12.5% (inactive)
COc1ccc(S(=O)(=O)/N=C2\C=C(Nc3ccc(O)cc3)C(=O)c3ccccc32)cc1	101% (active)
COc1cc(/C=C/C(=O)c2ccc(NS(=O)(=O)c3ccc(C)cc3)cc2)cc(OC)c1O	78.9% (active)
CCOc1ccc(NC(=O)Nc2nc(SCC)ns2)cc1	12.2% (inactive)
Cc1ccc(NS(=O)(=O)c2cc(NC(=O)c3ccc4c(c3)NC(=O)CS4)ccc2C)c(C)c1	3.2% (inactive)
Cc1cc(NC(=O)/C=C/c2ccc(F)cc2)n(-c2nc3ccccc3[nH]2)n1	-3.9% (inactive)
CC1=C(C(=O)OCc2ccc3c(c2)OCO3)C(c2ccc(F)cc2)NC(=O)N1 (stereo unspecified)	104% (active)
CC(C)(C)c1ccc(C(=O)N2CCCCCC2=O)cc1	69.6% (active)
Cc1ccc(N(C(=O)CCl)C(C(=O)NC2CCCCC2)c2cccnc2)cc1C (stereo unspecified)	79.9% (active)
COc1cccc(NC(=O)c2oc3ccc(S(=O)(=O)N4CCOCC4)cc3c2C)c1	-31.8% (inactive)
Cc1ccc(S(=O)(=O)NCc2ccc(C(=O)N3CCN(c4ccc([N+](=O)[O-])cc4)CC3)cc2)cc1	43.8% (inactive)
CCCCCCCC[n+]1cccc2c3ccccc3ccc21	83.6% (active)
CS(=O)(=O)c1ccc(C(=O)OCc2nnc(-c3ccccc3)o2)cc1[N+](=O)[O-]	38.9% (inactive)

Structure (SMILES)	inhibition
O=C(Nc1ccc(OC(F)F)cc1)Nc1cccc(C(F)(F)F)c1	14.2% (inactive)
Cc1ccc(SCc2cc(=O)[nH]c(SCC(=O)Nc3cc(Cl)ccc3Cl)n2)cc1	28.1% (inactive)
O=C(Oc1c(-c2ccccc2)c(=O)n2c3c(cccc13)CC2)c1ccc(Cl)cc1	90.1% (active)
CCOC(=O)c1c(C)nc2sc3c(=O)n(-c4ccc(C(C)=O)cc4)nnc3c2c1-c1ccc(OC)cc1	5.1% (inactive)
COc1cccc(N=Nc2ccc3cccnc3c2O)c1	54.2% (active)
CCOc1ccc(OCCN2C(=O)NC3(CCCc4ccccc43)C2=O)cc1 (stereo unspecified)	18.7% (inactive)
COc1ccc(-n2cnc3c(sc4nc(N5CCOCC5)c5c(c43)CCCC5)c2=O)cc1	46.4% (inactive)
O=C(/C=C/c1ccco1)Oc1cc(Br)cc(/C=N/NC(=O)c2ccccc2O)c1	44.6% (inactive)
CC[n+]1c(/C=C/N(C)c2ccccc2)n(-c2ccccc2)c2ccc(-c3nc4ccccc4s3)cc21	102% (active)
CCCCN1/C(=C/c2ccc3ccccc3[n+]2CC)Sc2ccccc21	45.1% (inactive)
O=C1C=C(c2ccccc2)C[C@H](c2cccs2)[C@H]1n1nnc([N+](=O)[O-])n1	35.8% (inactive)
O=C(N/N=C/c1ccccc1O)c1cccc2ccccc12	99.3% (active)
COc1cccc(NC(=O)CN(C)CC(=O)Nc2ccc(C)c([N+](=O)[O-])c2)c1	42.8% (inactive)
Cc1cc2nc(-c3ccc(SCc4ccccn4)nc3)[nH]c2cc1C	78.5% (active)
Cc1cc(C)c(S(=O)(=O)/N=C2\C=C(Nc3ccc(C(=O)O)cc3)C(=O)c3ccccc32)c(C)c1	107% (active)
O=C(CSc1ncnc2c1oc1ccccc12)N1CCCc2ccccc21	18.1% (inactive)
COc1cc(C(=O)N/N=C(\c2ccccc2)c2ccccn2)cc(OC)c1OC	64% (active)
CC(C)(C)OC(=O)N1Cc2ccccc2C[C@H]1C(=O)NCC(=O)NC1CCCC1	11% (inactive)
COc1cc(CNc2ccc3[nH]c(=O)[nH]c3c2)ccc1OCc1ccccc1Cl	31.1% (inactive)
O=C(CSc1n[nH]c(-c2ccccn2)n1)Nc1cccc(Cl)c1	81.4% (active)
CCCCCCc1cc2cc(-c3nnc(-c4cc(OC)c(OC)c(OC)c4)o3)c(=O)oc2cc1O	69.4% (active)
O=C(CN1CCc2cc3c(cc2C1)OCCCO3)Nc1c(F)cccc1F	-3.8% (inactive)
Nc1ncc(Br)cc1S(=O)(=O)Nc1cc(C(F)(F)F)cc(C(F)(F)F)c1	78% (active)

Structure (SMILES)	inhibition
Oc1ccc(N=Nc2ccc3c(c2)OCCO3)c2cccnc12	39.5% (inactive)
CCOC(=O)C1(Cc2ccccc2C)CCCN(C(=O)CN2C(=O)CSC2=O)C1 (stereo unspecified)	31.1% (inactive)
CCOc1cccc(-c2c(C(=O)N/N=C(\C)c3ccccn3)nnn2-c2nonc2N)c1	66.7% (active)
Cc1cc(C(=O)Nc2c(C)nn(Cc3c(Cl)cccc3Cl)c2C)no1	-34.2% (inactive)
Cc1cccc(-n2ncc3c(N(C)C4CCCCC4)ncnc32)c1	-64.4% (inactive)
Clc1ccc(Nc2ncnc3ccc(Br)cc23)cc1	49.1% (inactive)
O=C(c1cc(COc2c(F)cccc2F)on1)N1CCC(c2ccncc2)CC1	41.3% (inactive)
COc1ccccc1C(=O)Nc1nc2ccccc2s1	65.3% (active)
O=C(N/N=C/c1ccc([N+](=O)[O-])o1)c1ccc2c(c1)OCO2	71.8% (active)
COc1ccc(-c2n[nH]c(C)c2-c2ccc(OC)c(OC)c2)c(O)c1	28.7% (inactive)
CCc1nnc(NC(=O)c2nc(S(=O)(=O)Cc3ccc(C)cc3)ncc2Cl)s1	71.9% (active)
O=[N+]([O-])c1ccc(O)c(Nc2ncnc3ccc(Br)cc23)c1	14.6% (inactive)
CCOc1ccc2nc(NC(=O)c3ccccn3)sc2c1	102% (active)
CCOc1ccc(/C=C2/Sc3ccc(C(=O)N4CCOCC4)cc3N(C)C2=O)cc1OC	54.9% (active)
Cn1c(/C=C/c2ccc(Cl)cc2Cl)c([N+](=O)[O-])c(=O)n(C)c1=O	71.4% (active)
CCOc1ccccc1NC(=O)Nc1ccc(Cl)cc1	-53% (inactive)
CC(NC(=S)NC1CCCCC1)c1ccc(C(C)(C)C)cc1 (stereo unspecified)	9.1% (inactive)
Cc1ccc(-c2c(C#N)c(N)n3c(nc4ccccc43)c2C#N)cc1	33.8% (inactive)
CCN1C/C(=C/c2ccc(OC)c(O)c2)C(=O)/C(=C/c2ccc(OC)c(O)c2)C1	101% (active)
CCN1/C(=C/c2ccc3cc(C)cc(C)c3[n+]2CC)Sc2cc(C)ccc21	79.4% (active)
COc1ccc(CNc2nc3c(c(=O)n(Cc4ccc(Br)cc4)c(=O)n3C)n2C)cc1	15.5% (inactive)
COc1cccc(CN(C)C(=O)CNC(=O)c2ccc(-c3ccccc3)cc2)c1OC	57% (active)
